PubChem BioAssay (NCATS)
Results filed as inconclusive are left out. Where a call stands in place of a potency, no number is given. Calls of active or inactive are those of the source. Calls follow the shape of the dose curve; as a rule, active = well fitted activation curve with a large enough effect; inconclusive = small, poorly fitted or top-dose-only effect; inactive = flat fitted curve, though single readings scatter.

target: D(1A) dopamine receptor (Homo sapiens) (UniProt P21728); experiment: HTS Assay for Allosteric Agonists of the Human D1 Dopamine Receptor: Primary Screen for Agonists (AID 488981); conditions: Inducible HEK293 T-REx D1 cells, calcium-flux fluorescence, 180 s kinetic; series mostly up to 41.8 µM
Text: Dopamine receptors (DARs) are involved in the etiology and/or therapy of a number of neuropsychiatric and endocrine disorders. For instance, all receptor-based antiparkinsonian drugs work via stimulating the […] DAR subtype whereas all FDA-approved antipsychotic agents are antagonists of this receptor. […] There are three different types of allosteric modulators that we are seeking, two of which will stimulate or augment receptor signaling, allosteric agonists and potentiators, while the third, allosteric antagonists, will attenuate receptor signaling. The present primary screening assay measures compound agonism by tracking calcium flux in a […], inducible Hek293 Trex D1 cell line.
Freshly passaged cells are plated in 1536 well black, clear bottom plates at a density of 4000 cells/well in 3 ul of complete media containing 1x tetracycline inducer. After an overnight incubation at 30 C in 5% CO2, cells are loaded with 2 ul of the no wash Calcium Assay Kit (ABD Bioquest) and incubated at room temperature for 30 to 90 minutes. A 10 cycle (1 second/cycle) baseline measurement is taken and then the FDSS online 1536 pintool delivers 23 nl of compound library (as well as dopamine controls) to the plate. The plate is measured for kinetically at 1 cycle/sec for 180 seconds and is considered to be the agonist portion of the assay (eg, compounds which activate a positive calcium response during this portion are flagged as potential agonists). Following the 180 second read, 1 ul of an EC20 of dopamine is delivered by an onboard pipette head. Measurements are taken kinetically for an additional 180 seconds.

D(1A) dopamine receptor (Homo sapiens), sequence (P21728 whole entry, looked up): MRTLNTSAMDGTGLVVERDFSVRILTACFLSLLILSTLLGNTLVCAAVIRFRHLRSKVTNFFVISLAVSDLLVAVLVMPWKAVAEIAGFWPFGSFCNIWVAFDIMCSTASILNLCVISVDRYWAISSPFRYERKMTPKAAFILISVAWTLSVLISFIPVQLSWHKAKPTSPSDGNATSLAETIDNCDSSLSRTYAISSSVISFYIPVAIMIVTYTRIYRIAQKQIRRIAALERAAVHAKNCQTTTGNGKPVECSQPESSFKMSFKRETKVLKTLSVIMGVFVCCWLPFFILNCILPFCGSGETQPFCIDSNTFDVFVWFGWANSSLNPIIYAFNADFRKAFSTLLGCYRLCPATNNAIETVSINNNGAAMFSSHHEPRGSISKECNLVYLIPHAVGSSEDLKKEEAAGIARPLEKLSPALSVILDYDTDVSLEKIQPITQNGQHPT

Row | SMILES | Potency
1 | C#CCN(C)CCCOc1ccc(Cl)cc1Cl | inactive
2 | c1cnc(N2CCN(Cc3ccc4c(c3)OCO4)CC2)nc1 | inactive
3 | CCCNC(C)C(=O)Nc1ccccc1C (stereo not given) | inactive
4 | CCOC(=O)c1cnc2c(cnn2CC)c1NN=C(C)C | inactive
5 | CC(=O)Nc1nnc(S(N)(=O)=O)s1 | inactive
6 | CN(C(=O)CCCOc1ccc2[nH]c(=O)ccc2c1)C1CCCCC1 | inactive
7 | CC(=O)OC(C)C[N+](C)(C)C (stereo not given) | inactive
8 | CCN(CC)CCNC(=O)c1ccc(NC(C)=O)cc1 | inactive
9 | CC(C)(C)c1ccc(C(=O)CCCN2CCC(OC(c3ccccc3)c3ccccc3)CC2)cc1 | inactive
10 | CC(C)NNC(=O)c1ccncc1 | inactive
11 | COC(=O)[C@@H](N)Cc1ccc(O)c(O)c1 | inactive
12 | COCCc1ccc(OCC(O)CNC(C)C)cc1 (stereo not given) | inactive
13 | C[C@]12C=CC(=O)C=C1CC[C@H]1[C@@H]3C[C@@H](O)[C@](O)(C(=O)CO)[C@@]3(C)C[C@H](O)[C@@]12F | inactive
14 | COc1cc(Cc2cnc(N)nc2N)cc(OC)c1OC | inactive
15 | OCCN1CCN(CC/C=C2/c3ccccc3Sc3ccc(C(F)(F)F)cc32)CC1 | inactive
16 | CN(C)CCCN1c2ccccc2Sc2ccc(C(F)(F)F)cc21 | inactive
17 | Cc1nc2sccn2c(=O)c1CCN1CCC(=C(c2ccc(F)cc2)c2ccc(F)cc2)CC1 | inactive
18 | CC[N+](C)(C)c1cccc(O)c1 | inactive
19 | NC(Cc1ccc(Cl)cc1)C(=O)O (stereo not given) | inactive
20 | CCN1CCc2nc(N)oc2CC1 | inactive

Row | SMILES | Potency
21 | C[N+](C)(C)CCCCCCCCCC[N+](C)(C)C | inactive
22 | COC(=O)C1=C(C)NC(C)=C(C(=O)OCCN(C)Cc2ccccc2)C1c1cccc([N+](=O)[O-])c1 (stereo not given) | inactive
23 | CCN(CC)CCNC(=O)c1cc(S(C)(=O)=O)ccc1OC | inactive
24 | C[N+](C)(C)CCOC(=O)CCC(=O)OCC[N+](C)(C)C | inactive
25 | CCCN(CCC)C(=O)C(CCC(=O)O)NC(=O)c1ccccc1 (stereo not given) | inactive
26 | O=C1CC2(CCCC2)CC(=O)N1CCCCN1CCN(c2ncccn2)CC1 | inactive
27 | CO[C@@]1(NC(=O)CSCC#N)C(=O)N2C(C(=O)O)=C(CSc3nnnn3C)CS[C@@H]21 | inactive
28 | CC(C)(Oc1ccc(CCNC(=O)c2ccc(Cl)cc2)cc1)C(=O)O | inactive
29 | CCOC(=O)C1=C(C)NC(C)=C(C(=O)OC)C1c1cccc([N+](=O)[O-])c1 (stereo not given) | inactive
30 | Cc1nc2ccccn2c(=O)c1CCN1CCC(C(=O)c2ccc(F)cc2)CC1 | inactive
31 | CC1=C(C)C(=O)C(CCCCC#CCCCC#CCO)=C(C)C1=O | inactive
32 | C[n+]1cc2c3c(ccc2c2ccc4cc5c(cc4c21)OCO5)OCO3 | inactive
33 | Cc1ccc(=O)n(-c2ccccc2)c1 | inactive
34 | CCOC(=O)C1=C(C)NC(C)=C(C(=O)OC)C1c1cccc(Cl)c1Cl (stereo not given) | inactive
35 | NC1=NCC2c3ccccc3Cc3ccccc3N12 (stereo not given) | inactive
36 | CC(N=C(NC#N)Nc1ccncc1)C(C)(C)C (stereo not given) | inactive
37 | Nc1c2c(nc3ccccc13)CCCC2O (stereo not given) | inactive
38 | NC(=O)c1cn(Cc2c(F)cccc2F)nn1 | inactive
39 | Cc1nnc(SCC2=C(C(=O)O)N3C(=O)[C@@H](NC(=O)Cn4cnnn4)[C@H]3SC2)s1 | inactive
40 | OC(CCN1CCCCC1)(c1ccccc1)C1CCCCC1 (stereo not given) | inactive
